Measured values from PubChem BioAssay (EPA / NIEHS).
Inconclusive results are not listed. Active and inactive are the calls of the source. The calls were made as follows, unless noted: active = hit-call score of the fitted dose curve at least 0.9, where 1 is the maximum; inactive = score below 0.9.

Assays:
[1] = ATG_BRE_CIS: Attagene CIS-FACTORIAL HepG2 Assay for human Bone Morphogenetic Protein (BMP) Response Element (BRE) (AID 2282933); settings: HepG2 BMP response element reporter, Attagene transcription factor profiling; actives raise or lower the signal
Summary of the method: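 Transient MRTU transfection of human HepG2 liver cells; 24 h compound treatment; total RNA isolated, reverse-transcribed, PCR-amplified, 6-FAM labelled, HpaI-cut, capillary electrophoresis. DMSO = negative control/baseline, bidirectional fit.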

[2] = ATG_EGR_CIS: Attagene CIS-FACTORIAL HepG2 Assay for human Early Growth Response 1 (EGR1) (AID 2282938); settings: HepG2 Attagene CIS-FACTORIAL EGR reporter mRNA; actives raise or lower the signal
Summary of the method: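 Endpoint derived by bidirectional fitting versus DMSO vehicle. Method: cis-promoter reporter units transfected into HepG2, 24 h dosing, RNA isolation, RT-PCR with 6-FAM primer extension and HpaI digestion, then capillary electrophoresis fluorescence detection.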

[3] = target: Hypoxia-inducible factor 1-alpha (Homo sapiens) (UniProt Q16665); experiment: ATG_HIF1a_CIS: Attagene CIS-FACTORIAL HepG2 Assay for human Hypoxia Inducible Factor 1 (HIF1A) (AID 2282951); settings: HepG2 Attagene cis-factorial HIF1a reporter transcription; actives raise or lower the signal
Summary of the method: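 Dosed 24 h, transfected HepG2 cells yielded total RNA whose reporter transcripts were RT-PCR-amplified and sized by capillary electrophoresis using fluorescent labelling; DMSO defined baseline, with gain and loss of signal both fitted.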

[4] = ATG_MRE_CIS: Attagene CIS-FACTORIAL HepG2 Assay for human Metal Responsive Element (MRE) (AID 2282954); settings: HepG2 MRE cis-reporter transcription, Attagene multiplex; actives raise or lower the signal
Summary of the method: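 Transient MRTU transfection of HepG2 (FuGene 6); 24 h dosing; total RNA → oligo(dT) RT, PCR, 6-FAM primer extension, HpaI cut, CE. Bidirectional fit vs DMSO.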

[5] = ATG_PBREM_CIS: Attagene CIS-FACTORIAL HepG2 Assay for human Phenobarbital-responsive Enhancer Module (PBREM) (AID 2282955); settings: HepG2 PBREM cis-reporter, Attagene multiplexed transcription; actives raise or lower the signal
Summary of the method: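 Transfected liver-derived HepG2 cells exposed 24 h; PBREM reporter transcript quantified via RT-PCR and capillary electrophoresis, with activity in either direction referenced to DMSO.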

[6] = ATG_RORE_CIS: Attagene CIS-FACTORIAL HepG2 Assay for human RAR-related Orphan Receptor Element (RORE) (AID 2282959); settings: HepG2 Attagene cis-factorial RORE reporter, mRNA; actives raise or lower the signal
Summary of the method: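 Transiently transfected HepG2 reporter cells were treated 24 h. Reporter transcripts were detected by RT-PCR and capillary electrophoresis, with bidirectional fitting against DMSO.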

[7] = target: X-box-binding protein 1 (Homo sapiens) (UniProt P17861); experiment: ATG_Xbp1_CIS: Attagene CIS-FACTORIAL HepG2 Assay for human X-box Binding Protein 1 (XBP1) (AID 2282972); settings: HepG2 XBP1 cis-element reporter, Attagene multiplex; actives raise or lower the signal
Summary of the method: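 HepG2 cells transiently transfected with cis-regulated multiple reporter transcription units; endogenous transcription factor activity measured 24 hours after chemical dosing. Reporter mRNA quantified by RT-PCR, 6-FAM primer extension, HpaI digestion and capillary electrophoresis; bidirectional fitting versus DMSO.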

[8] = ATG_M_19_TRANS: Attagene TRANS-FACTORIAL HepG2 Assay for M19 Transcription Factor (Internal Marker) (AID 2282974; active = hit-call score of the fitted dose curve at least 0.9, where 1 is the maximum); settings: HepG2 Attagene TRANS-FACTORIAL M19 internal marker reporter
Summary of the method: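 Using RT-PCR and capillary electrophoresis, reporter mRNA from transiently transfected human HepG2 cells was quantified following 24 h exposure; activity was fitted in the positive direction against DMSO.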

[9] = ATG_NFI_CIS: Attagene CIS-FACTORIAL HepG2 Assay for human Nuclear Factor I (NFI) (AID 2282989); settings: HepG2 cis-regulatory reporter, NFI response element transcription; actives raise or lower the signal
Summary of the method: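 Transient MRTU transfection of HepG2 → 24 h chemical dosing → total RNA, oligo(dT) RT → PCR, 6-FAM primer extension, HpaI cut → capillary electrophoresis. Endpoint fitted bidirectionally relative to DMSO.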

[10] = ATG_NF_kB_CIS: Attagene CIS-FACTORIAL HepG2 Assay for human Nuclear Factor Kappa B (NF-kB) (AID 2282991); settings: HepG2 Attagene cis-factorial NF-kB reporter mRNA; actives raise or lower the signal
Summary of the method: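 Endpoint from a 52-component multiplexed HepG2 reporter panel: cis-regulated transcription units transiently transfected, 24 h dosing, reporter mRNA quantified by RT-PCR and capillary electrophoresis, scored as increase or decrease against DMSO.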

[11] = ATG_NRF2_ARE_CIS: Attagene CIS-FACTORIAL HepG2 Assay for human Nuclear Factor Erythroid 2 Related Factor 2 (NFR2) response to Antioxidant Response Elements (ARE) (AID 2282992); settings: HepG2 Attagene ARE/NRF2 reporter, transcription factor activity; actives raise or lower the signal;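 as to AC50: reporter mRNA level measured by RT-PCR and capillary electrophoresis fluorescence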
Summary of the method: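 HepG2 cells transiently transfected with multiplexed cis-regulated reporter transcription units measure endogenous transcription factor activity. Reporter mRNA at 24 h is quantified by RT-PCR, fluorescent labelling and capillary electrophoresis, with bidirectional fitting relative to DMSO.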

[12] = target: human Retinoid X Receptor beta (RXRb), RXRB (gene 6257) (UniProt P28702); experiment: ATG_RXRb_TRANS: Attagene TRANS-FACTORIAL HepG2 Assay for human Retinoid X Receptor beta (RXRb) (AID 2283013; active = hit-call score of the fitted dose curve at least 0.9, where 1 is the maximum)
Summary of the method: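 Transfect HepG2 with GAL4-UAS multi-reporter constructs (chimeric NR-Gal4, TRANS format); dose compound 24 h; isolate RNA, RT-PCR, FAM primer extension, HpaI digest; quantify by capillary electrophoresis; positive direction vs DMSO.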

[13] = target: Retinoic acid receptor alpha (Homo sapiens) (UniProt P10276); experiment: ATG_DR5_RAR_CIS: Attagene CIS-FACTORIAL HepG2 Assay for human Retinoic Acid Receptor Alpha (RARE), DR5 submotif (AID 2282934); settings: HepG2 Attagene cis-factorial RARE DR5 reporter, mRNA; actives raise or lower the signal
Summary of the method: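 HepG2, transient cis-reporter transfection, 24 h exposure. mRNA readout: RT-PCR, FAM label, HpaI cut, capillary electrophoresis. DMSO baseline, gain/loss fitting.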

[14] = target: Hepatocyte nuclear factor 4-alpha (Homo sapiens) (UniProt P41235); experiment: ATG_HNF4a_TRANS: Attagene TRANS-FACTORIAL HepG2 Assay for human Hepatocyte Nuclear Factor 4 alpha (HNF4a) (AID 2282982; active = hit-call score of the fitted dose curve at least 0.9, where 1 is the maximum); settings: HepG2 HNF4a transactivation reporter, mRNA readout
Summary of the method: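 Readout is fluorescent reporter-transcript fragments resolved by capillary electrophoresis after RT-PCR from HepG2 cells dosed for 24 h. Cells carried transfected GAL4-UAS reporter constructs measuring exogenous NR-GAL4 chimera activity; DMSO served as baseline.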

[15] = ATG_M_06_TRANS: Attagene TRANS-FACTORIAL HepG2 Assay for M06 Transcription Factor (Internal Marker) (AID 2282983; active = hit-call score of the fitted dose curve at least 0.9, where 1 is the maximum;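 also: reporter transcript level by RT-PCR then capillary electrophoresis fluorescence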); settings: HepG2 Attagene TRANS M06 internal marker reporter
Summary of the method: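 After a 24 h chemical treatment of transfected HepG2, RNA underwent DNase I treatment, reverse transcription and reporter-specific PCR; labelled, HpaI-digested products were sized by capillary electrophoresis. Signal increase relative to DMSO defined activity.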

[16] = ATG_M_32_TRANS: Attagene TRANS-FACTORIAL HepG2 Assay for M32 Transcription Factor (Internal Marker) (AID 2282984; active = hit-call score of the fitted dose curve at least 0.9, where 1 is the maximum;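 also: transcript level of a background control reporter unit measured by RT-PCR and capillary electrophoresis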); settings: HepG2 Attagene TRANS M32 internal marker reporter
Summary of the method: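 Measures reporter mRNA induction in human HepG2 liver cells after 24 h chemical treatment. Transcripts from transiently transfected GAL4-UAS reporter units are amplified, fluorescently labelled and sized by capillary electrophoresis; gain of signal relative to DMSO.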

[17] = target: human Peroxisome Proliferator-activated Receptor alpha (PPARa), PPARA (gene 5465) (UniProt Q07869); experiment: ATG_PPARa_TRANS: Attagene TRANS-FACTORIAL HepG2 Assay for human Peroxisome Proliferator-activated Receptor alpha (PPARa) (AID 2283001; active = hit-call score of the fitted dose curve at least 0.9, where 1 is the maximum;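 as to AC50: potency for gain of reporter signal over DMSO so agonist or activator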)
Summary of the method: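 Read-out is fluorescence of reporter cDNA fragments resolved by capillary electrophoresis after RT-PCR. Human HepG2 liver cells carried transfected PPARa-Gal4 chimera and GAL4-UAS reporter units, treated 24 h; activity scored as increase over DMSO.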

[18] = target: human Thyroid Receptor alpha (THRa1), THRA (gene 7067) (UniProt P10827); experiment: ATG_THRa1_TRANS: Attagene TRANS-FACTORIAL HepG2 Assay for human Thyroid Receptor alpha (THRa1) (AID 2283014; active = hit-call score of the fitted dose curve at least 0.9, where 1 is the maximum)
Summary of the method: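 Transient HepG2 transfection, NR-Gal4 chimera driving GAL4-UAS reporters; 24 h compound exposure; total RNA, oligo(dT) RT, PCR, fluorescent primer extension, capillary electrophoresis. Upward direction vs DMSO control.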

[19] = ATG_AP_2_CIS: Attagene CIS-FACTORIAL HepG2 Assay for human Activator Protein 2 (AP-2) (AID 2282932); settings: HepG2 AP-2 cis-reporter, Attagene transcription factor profiling; actives raise or lower the signal
Summary of the method: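 HepG2, transient MRTU transfection, cis-regulated reporters; 24 h compound exposure; RNA isolated, RT-PCR, 6-FAM labelling, HpaI digest, CE fluorescence. DMSO = negative control/baseline, bidirectional fit.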

[20] = ATG_TA_CIS: Attagene CIS-FACTORIAL HepG2 Assay for human TA Basal Promoter (AID 2282964); settings: HepG2 Attagene CIS-factorial TA basal promoter reporter; actives raise or lower the signal
Summary of the method: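 Read-out: fluorescent reporter-transcript fragments resolved by capillary electrophoresis after RT-PCR and HpaI digestion. Source: HepG2 cells carrying transiently transfected multi-reporter cis constructs, treated 24 h. Endpoint fitted bidirectionally relative to DMSO.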

Measured: AC50

X-box-binding protein 1 (Homo sapiens), sequence (P17861 whole entry, looked up): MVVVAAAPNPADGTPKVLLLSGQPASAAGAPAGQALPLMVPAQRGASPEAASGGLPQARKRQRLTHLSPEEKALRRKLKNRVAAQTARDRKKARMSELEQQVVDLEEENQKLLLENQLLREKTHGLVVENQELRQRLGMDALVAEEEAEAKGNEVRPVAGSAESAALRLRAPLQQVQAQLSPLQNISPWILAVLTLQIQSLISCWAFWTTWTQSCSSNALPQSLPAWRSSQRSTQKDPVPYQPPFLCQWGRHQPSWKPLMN
human Peroxisome Proliferator-activated Receptor alpha (PPARa), PPARA (gene 5465), sequence (Q07869 whole entry, looked up, the tested form may be a part): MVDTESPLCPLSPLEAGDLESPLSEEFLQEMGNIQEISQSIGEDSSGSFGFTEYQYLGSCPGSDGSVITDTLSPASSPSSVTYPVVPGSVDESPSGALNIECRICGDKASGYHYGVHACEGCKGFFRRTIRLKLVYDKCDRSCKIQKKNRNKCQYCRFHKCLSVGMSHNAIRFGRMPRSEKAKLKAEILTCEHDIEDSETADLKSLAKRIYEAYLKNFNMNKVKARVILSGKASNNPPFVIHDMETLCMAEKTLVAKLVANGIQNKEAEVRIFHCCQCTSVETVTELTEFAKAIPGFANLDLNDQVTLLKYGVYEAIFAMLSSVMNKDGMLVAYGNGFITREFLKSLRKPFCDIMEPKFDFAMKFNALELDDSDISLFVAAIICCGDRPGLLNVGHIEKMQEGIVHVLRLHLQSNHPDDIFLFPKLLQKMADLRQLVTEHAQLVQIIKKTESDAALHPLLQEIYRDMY
human Retinoid X Receptor beta (RXRb), RXRB (gene 6257), sequence (P28702 whole entry, looked up, the tested form may be a part): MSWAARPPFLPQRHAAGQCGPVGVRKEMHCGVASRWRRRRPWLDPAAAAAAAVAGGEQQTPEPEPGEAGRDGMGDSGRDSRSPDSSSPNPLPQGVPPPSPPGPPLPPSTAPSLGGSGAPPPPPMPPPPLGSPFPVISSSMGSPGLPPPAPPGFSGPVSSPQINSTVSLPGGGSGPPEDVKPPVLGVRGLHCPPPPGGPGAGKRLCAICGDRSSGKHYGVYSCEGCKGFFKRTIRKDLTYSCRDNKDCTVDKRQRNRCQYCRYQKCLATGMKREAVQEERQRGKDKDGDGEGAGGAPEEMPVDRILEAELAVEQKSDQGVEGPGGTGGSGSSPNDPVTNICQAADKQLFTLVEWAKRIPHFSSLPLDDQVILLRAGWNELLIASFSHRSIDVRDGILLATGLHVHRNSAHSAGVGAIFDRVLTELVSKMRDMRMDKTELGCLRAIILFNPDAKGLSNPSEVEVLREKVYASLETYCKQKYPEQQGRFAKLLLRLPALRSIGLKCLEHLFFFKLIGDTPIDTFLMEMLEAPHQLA
Retinoic acid receptor alpha (Homo sapiens), sequence (P10276 whole entry, looked up): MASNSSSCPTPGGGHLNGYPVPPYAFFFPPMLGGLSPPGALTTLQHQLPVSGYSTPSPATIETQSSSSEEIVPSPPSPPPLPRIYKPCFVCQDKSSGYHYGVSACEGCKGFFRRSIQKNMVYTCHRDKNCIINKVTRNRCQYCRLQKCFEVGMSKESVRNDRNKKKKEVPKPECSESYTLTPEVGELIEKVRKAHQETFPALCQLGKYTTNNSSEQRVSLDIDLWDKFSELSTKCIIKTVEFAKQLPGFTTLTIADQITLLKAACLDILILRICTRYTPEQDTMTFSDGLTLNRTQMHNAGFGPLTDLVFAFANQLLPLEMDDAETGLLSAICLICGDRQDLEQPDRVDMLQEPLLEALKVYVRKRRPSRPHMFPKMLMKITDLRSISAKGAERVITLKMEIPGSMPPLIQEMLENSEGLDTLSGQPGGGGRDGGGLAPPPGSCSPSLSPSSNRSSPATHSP
Hepatocyte nuclear factor 4-alpha (Homo sapiens), sequence (P41235 whole entry, looked up, the tested form may be a part): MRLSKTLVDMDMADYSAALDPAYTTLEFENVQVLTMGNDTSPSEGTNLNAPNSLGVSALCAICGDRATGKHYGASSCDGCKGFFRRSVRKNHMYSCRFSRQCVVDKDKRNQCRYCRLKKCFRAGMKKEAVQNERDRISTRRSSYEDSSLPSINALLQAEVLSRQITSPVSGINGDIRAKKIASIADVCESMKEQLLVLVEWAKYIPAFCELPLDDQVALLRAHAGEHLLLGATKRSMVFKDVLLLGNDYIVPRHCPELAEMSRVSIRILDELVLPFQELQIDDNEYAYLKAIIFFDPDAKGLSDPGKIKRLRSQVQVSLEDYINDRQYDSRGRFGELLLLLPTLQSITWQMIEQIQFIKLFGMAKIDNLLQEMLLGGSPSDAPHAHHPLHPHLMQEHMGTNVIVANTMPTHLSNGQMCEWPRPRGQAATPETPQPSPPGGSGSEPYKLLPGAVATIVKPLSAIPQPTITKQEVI
human Thyroid Receptor alpha (THRa1), THRA (gene 7067), sequence (P10827 whole entry, looked up, the tested form may be a part): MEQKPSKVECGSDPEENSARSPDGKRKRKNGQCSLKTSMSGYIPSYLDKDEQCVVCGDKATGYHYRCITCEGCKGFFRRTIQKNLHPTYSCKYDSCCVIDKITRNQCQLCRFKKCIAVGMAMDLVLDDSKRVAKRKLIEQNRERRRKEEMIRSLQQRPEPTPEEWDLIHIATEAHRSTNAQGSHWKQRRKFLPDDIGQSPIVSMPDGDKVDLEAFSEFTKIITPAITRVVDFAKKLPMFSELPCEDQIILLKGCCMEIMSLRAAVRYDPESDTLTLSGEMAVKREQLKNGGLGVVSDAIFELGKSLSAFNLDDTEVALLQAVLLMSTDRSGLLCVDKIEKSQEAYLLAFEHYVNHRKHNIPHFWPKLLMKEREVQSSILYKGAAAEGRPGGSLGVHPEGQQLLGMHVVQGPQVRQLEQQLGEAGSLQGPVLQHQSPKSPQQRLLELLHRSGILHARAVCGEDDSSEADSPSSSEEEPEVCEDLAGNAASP
Hypoxia-inducible factor 1-alpha (Homo sapiens), sequence (Q16665 whole entry, looked up): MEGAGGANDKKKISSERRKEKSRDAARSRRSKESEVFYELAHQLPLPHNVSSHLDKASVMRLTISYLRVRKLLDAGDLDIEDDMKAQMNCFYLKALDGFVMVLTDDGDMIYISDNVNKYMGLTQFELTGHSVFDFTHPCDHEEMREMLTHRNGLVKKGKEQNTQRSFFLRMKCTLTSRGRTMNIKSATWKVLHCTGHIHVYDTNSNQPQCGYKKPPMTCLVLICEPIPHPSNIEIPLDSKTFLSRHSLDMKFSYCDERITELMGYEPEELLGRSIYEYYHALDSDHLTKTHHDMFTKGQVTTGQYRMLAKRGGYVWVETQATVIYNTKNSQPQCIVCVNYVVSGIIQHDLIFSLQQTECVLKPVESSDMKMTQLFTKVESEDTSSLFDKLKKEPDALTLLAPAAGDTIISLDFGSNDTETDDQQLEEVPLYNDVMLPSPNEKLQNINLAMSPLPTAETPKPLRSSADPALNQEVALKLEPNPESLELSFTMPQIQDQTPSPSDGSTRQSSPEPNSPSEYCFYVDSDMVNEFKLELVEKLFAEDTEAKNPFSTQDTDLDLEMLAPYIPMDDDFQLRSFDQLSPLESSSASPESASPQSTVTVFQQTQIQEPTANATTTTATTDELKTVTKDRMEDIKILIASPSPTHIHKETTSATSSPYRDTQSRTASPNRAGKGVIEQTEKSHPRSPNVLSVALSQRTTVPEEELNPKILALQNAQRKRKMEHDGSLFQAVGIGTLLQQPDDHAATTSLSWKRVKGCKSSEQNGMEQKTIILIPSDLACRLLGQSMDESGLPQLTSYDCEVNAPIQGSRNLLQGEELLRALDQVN

CCCN[C@H]1CCc2nc(N)sc2C1
inactive: [1] | [2] | [3] | [4] | [5] | [6] | [7] | [8] | [9] | [10] | [11] | [12]

O=C(CC(C(=O)OC1CCCCC1)S(=O)(=O)O)OC1CCCCC1 (stereo not given)
active: [17] 35.1 µM
inactive: [1] | [13] | [3] | [4] | [5] | [6] | [7] | [8] | [14] | [15] | [16] | [9] | [10] | [12] | [18]

Sc1nc2ccccc2s1
active: [6] 19.3 µM | [11] 100 µM
inactive: [19] | [1] | [13] | [2] | [5] | [15] | [16] | [17] | [12] | [18]

CCC(C)C1N=C(C)C(C)S1 (stereo not given)
inactive: [19] | [1] | [13] | [2] | [3] | [4] | [6] | [7] | [15] | [16] | [10] | [11] | [12] | [18]

CN(C)N=Nc1ccccc1
inactive: [19] | [1] | [2] | [3] | [4] | [20] | [7] | [8] | [14] | [16] | [9] | [10] | [17] | [12] | [18]

C=CCOC(=O)C(=C)C
inactive: [19] | [1] | [13] | [2] | [3] | [5] | [20] | [7] | [14] | [15] | [9] | [11] | [17] | [12]

O=C1NC(=O)[C@@H]2CC=CC[C@H]12
inactive: [19] | [1] | [13] | [2] | [3] | [5] | [6] | [14] | [15] | [11] | [17] | [12] | [18]

O=C(O)c1cc(Cl)cc(Cl)c1O
inactive: [19] | [1] | [2] | [6] | [20] | [7] | [8] | [14] | [15] | [10] | [17] | [12] | [18]

CCO[Si](OCC)(OCC)c1ccccc1
inactive: [19] | [1] | [2] | [4] | [6] | [20] | [7] | [8] | [15] | [16] | [11] | [17] | [12] | [18]

CCCCNC(N)=O
inactive: [19] | [13] | [3] | [5] | [6] | [20] | [7] | [15] | [10] | [17] | [12] | [18]

[O-][n+]1ccc(Cl)cc1
inactive: [1] | [13] | [2] | [3] | [4] | [5] | [7] | [14] | [15] | [9] | [10] | [17] | [12]

CC1=C(CC(=O)O)c2cc(F)ccc2/C1=C\c1ccc(S(C)=O)cc1 (stereo not given)
active: [5] 26 µM | [11] 23 µM
inactive: [19] | [1] | [4] | [6] | [20] | [7] | [8] | [16] | [9] | [10] | [17] | [12] | [18]

CCCCCCCCCC/C=C/C1CC(=O)OC1=O (stereo not given)
inactive: [2] | [3] | [4] | [5] | [6] | [20] | [8] | [15] | [16] | [10] | [17] | [12]
